High-throughput results deposited in PubChem BioAssay by National Center for Advancing Translational Sciences (NCATS).
Sfp PPTase inh: Sfp phosphopantetheinyl transferase inhibition; Q9F4F7; Biochemical Sfp PPTase activity, qHTS; Potency, µM, for the others: largest response in the series, negative = inhibition, usual class: inhibitors; 310,000 tested, 3.5% active;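 further: the enzyme is Sfp with the accession as filed and its product quenches rhodamine fluorescence; 0% = enzyme reaction without inhibitor and -100% = no enzyme wells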
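Compounds were incubated with enzyme (final 15 nM) for 15 min at room temperature before substrate addition started the reaction. Fluorescence at 525 nm excitation, 598 nm emission was recorded immediately and after 30 minutes.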
ALDH1A1 block: ALDH1A1 (human) enzyme inhibition; P00352; Purified ALDH1A1, NADH fluorescence, propionaldehyde substrate; Potency, µM (top dose mostly 75.3 µM), inactives show top-dose activity, negative = inhibition, hits mostly inhibitors; 220,000 tested, 7.3% active; active means well fitted inhibition curve with a large enough effect, not every such curve was filed as active; inconclusive means small, poorly fitted or top-dose-only effect, or another doubt; inactive means no such curve, though single readings can be large or run the other way;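 further: plate controls were no enzyme wells and a reference inhibitor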
Target sequence (P00352 whole entry, looked up): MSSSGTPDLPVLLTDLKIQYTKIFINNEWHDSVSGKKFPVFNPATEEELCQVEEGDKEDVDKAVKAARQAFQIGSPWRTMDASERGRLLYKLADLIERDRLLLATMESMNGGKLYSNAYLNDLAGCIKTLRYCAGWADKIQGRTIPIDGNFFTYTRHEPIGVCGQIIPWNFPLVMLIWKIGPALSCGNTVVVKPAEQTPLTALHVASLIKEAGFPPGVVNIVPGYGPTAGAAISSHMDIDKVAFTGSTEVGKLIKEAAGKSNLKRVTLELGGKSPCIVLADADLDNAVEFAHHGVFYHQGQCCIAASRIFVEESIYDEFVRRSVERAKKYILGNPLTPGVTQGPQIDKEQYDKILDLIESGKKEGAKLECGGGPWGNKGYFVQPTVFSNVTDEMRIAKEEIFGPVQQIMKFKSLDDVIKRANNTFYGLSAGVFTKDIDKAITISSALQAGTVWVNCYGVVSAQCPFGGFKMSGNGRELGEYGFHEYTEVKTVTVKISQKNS
PLK1 PBD block: inhibitors of human PLK1 polo-box domain binding | P53350 | Plk1 PBD binding of FITC phosphopeptide, fluorescence polarization | Potency, µM, without a hit: max response, negative = inhibition, actives largely listed as inhibitors | 360,000 tested, 2.8% active; further: series mostly up to about 57 µM; nearly all actives have a fitted effect of over 65% in size
RORgamma inh: ROR gamma (mouse) transcription inhibition. Potency, µM (highest dose often 53.6 µM), for inactives: top-dose activity change, negative = inhibition, hits mostly inhibitors. P51450. Drosophila S2 Gal4-RORgamma UAS-luciferase reporter, 20 h. 310,000 tested, 5.4% active; further: nearly all actives have a fitted effect of over 60% in size
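In this cell-based reporter format, copper sulfate (700 uM final) drives Gal4–ROR gamma fusion expression from a metallothionein promoter in Drosophila Schneider cells; compounds preincubated 1 hr, reporter read after 20 hr at ambient temperature.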
VP16 counter: Gal4-VP16 reporter inhibition counter-screen; Potency, µM (doses to about 53.6 µM), for inactives: at the highest dose activity, negative = inhibition, actives largely listed as inhibitors; Drosophila S2 Gal4-VP16 UAS-luciferase, luminescence, 20 h; 310,000 tested, 3.5% active;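 further: Gal4-VP16 expression switched on by copper sulfate through the metallothionein promoter; nearly all actives have a fitted effect of over 50% in size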
* = called active by the depositor; i = inactive; ? = inconclusive; nt = not tested or not shown; [ ] = remark or other dose. In the library only some 12% were active in any assay of this set; here they are far more common. Unless noted, the call rests on the fitted dose curve; in most records, active means well fitted curve in the direction sought with a large enough effect; inconclusive means small, poorly fitted or top-dose-only effect, or another doubt; inactive means no such curve, though single readings can be large; an effect the other way counts as inactive or inconclusive. Unless noted, on the % scale 0 is the no-effect control and ±100 the full control effect; potency means the concentration at half of the fitted maximal effect.

SMILES | Sfp PPTase inh | ALDH1A1 block | PLK1 PBD block | RORgamma inh | VP16 counter
CCN1CC2=C(OC(N)=C(C#N)C2c2ccccc2)/C(=C\c2ccccc2)C1 (centres undefined) | -14.1% | ? | -4.3% | 15.7% | 4.0%
O=C(O)Cn1cccc1C(=O)c1ccccc1 | 21.1% | 14.1µM* | -9.8% | -0.5% | -8.2%
O=C(CSc1nc2ccccc2n1CCc1ccccc1)c1ccc(O)c(O)c1 | 50.1µM* | 14.1µM* | ? | 7.94µM* | ?
Cc1nnc(SCC(=O)N(CCC#N)c2ccc3c(c2)OCCO3)s1 | nt | nt | -2.1% | nt | nt
CCOC(=O)CSc1nc2c(c(=O)[nH]c(=O)n2C)n1C/C=C(/C)Cl | 50.1µM* | 17.8µM* | ? | -2.0% | -0.9%
COc1ccc(N2C(=O)CC(N3CCCCC3)C2=O)cc1 (centres undefined) | 8.4% | 17.8µM* | 0.8% | -109.3% | ?
COc1ccccc1C#CC1=CC(=O)C[C@H](c2ccc(F)cc2)C1 | nt | nt | -14.6% | nt | nt
COc1ccc2[nH]cc(CCNC(=S)NCCc3ccccc3)c2c1 | 26.0% | -1.5% | 1.1% | 11.2µM* | -23.0%
CC1Sc2ccc(C(=O)N(CCc3ccccc3)Cc3ccccc3)cc2NC1=O (centres undefined) | nt | nt | 2.8% | nt | nt
NS(=O)(=O)c1ccc(NC(=O)c2ccc(S(=O)(=O)N3CCCCC3)cc2)cc1 | nt | nt | 0.9% | nt | nt
COc1ccc2oc(=O)c(C(=O)N3CCN(C(=O)c4ccccc4)CC3)cc2c1 | 21.0% | nt | -4.3% | -19.5% | 12.2%
CCC(C)n1c(NC(=O)c2ccccc2)c(C#N)c2nc3ccccc3nc21 (centres undefined) | -16.9% | ? | 17.4% | 10µM* | ?
COc1ccc(NC(=S)N/N=C/c2ccc(F)cc2)cc1OC | 1.6% | 7.4% | -15.0% | 0.631µM* | 2.51µM*
O=C(Nc1ccccc1Br)C1CC(=O)N(c2ccc3c4c(cccc24)CC3)C1 (centres undefined) | -13.6% | 20µM* | -17.6% | 39.8% | -3.7%
O=[N+]([O-])c1cc2oc3c(c2c(C=NCc2ccccc2)c1O)CCCC3 | 7.9% | ? | -23.9% | -26.3% | -17.2%
O=C(NCCN1CCOCC1)C1(C(F)(F)F)C/C(=C\CCO)CCCO1 (centres undefined) | -2.1% | nt | nt | -0.8% | -24.0%
CCc1ccc(NC(=O)C(=O)NCCN2CCN(C(=O)c3ccc(OC)cc3)CC2)cc1 | nt | nt | -2.2% | nt | nt
CC(=O)NC(c1ccc(Cl)cc1Cl)c1ccc2cccnc2c1O (centres undefined) | -5.3% | nt | 0.0% | 2µM* | 1.78µM*
CCOC(=O)c1sc(=S)n(-c2ccc(F)c(F)c2)c1N | 22.4µM* | 12.6µM* | 23.8µM* | 0.4% | 0.9%
CCOc1ccccc1C(=O)N/N=C/c1cccc2cccnc12 | 89.1µM* | -35.0% | -6.8% | 5.01µM* | ?
CCc1ccc(NC(=S)N(CCN2CCOCC2)Cc2ccccc2F)cc1 | 9.2% | 1.2% | -3.9% | 14.1µM* | ?
C/C=C(/C)C(=O)O[C@H]1CC(C)=CC(=O)[C@@]2(C)CC[C@@](O)(C(C)C)[C@H]12 | 2.6% | nt | nt | -8.2% | -4.6%
O=C(CCCN1C(=O)/C(=C/c2ccccc2Cl)SC1=S)Nc1cccnc1 | 3.6% | nt | -9.6% | 0.224µM* | -101.2%
C[C@H](NC(=O)c1ncn2c1C(=O)N[C@@H](C)C2)C(=O)OC(C)(C)C | nt | nt | -3.7% | nt | nt
CC1CC(C)(C)NC(=S)N1CCCC(=O)N1CCN(c2ccccc2F)CC1 (centres undefined) | 9.1% | ? | -0.8% | 14.1µM* | ?
SMILES | Sfp PPTase inh | ALDH1A1 block | PLK1 PBD block | RORgamma inh | VP16 counter
Cc1cccc(S(=O)(=O)NC(=O)C2(C)CCN2C(=O)Cc2ccc(-c3ccccc3)cc2)c1 (centres undefined) | nt | nt | -7.4% | nt | nt
CCOC(=O)CC1(C)Oc2cc(Cl)ccc2N1S(=O)(=O)c1ccc(C)cc1 (centres undefined) | nt | nt | -12.6% | nt | nt
COc1ccc(/C=N/Nc2nc(=O)[nH]nc2C)cc1OC | 19.4% | nt | -4.8% | 11.2µM* | 7.9%
O=C(Nc1ccc(Oc2cccc(C(F)(F)F)c2)nc1)c1ccccc1 | 1.1% | 5.3% | -4.0% | 14.1% | -8.0%
CC1(C(=O)Nc2ccc(Cl)c(Cl)c2)CCN1C(=O)Cc1cccc2ccccc12 (centres undefined) | nt | nt | -7.1% | nt | nt
N=C(N)n1cccn1 | 50.1µM* | nt | nt | -5.4% | -7.9%
CNC(=S)Nc1ccc([N+](=O)[O-])c(C)c1 | 15.8% | ? | 3.3% | 10µM* | ?
COc1ccc(C(=O)NNC(=O)c2cc(C)nc3ccccc23)cc1 | nt | nt | 3.3% | nt | nt
CC(=O)NC(C)(c1ccccc1)c1nc(-c2cccc(C#N)c2)cs1 (centres undefined) | nt | nt | -8.6% | nt | nt
CCOc1cc(NC(=S)NC)c(OCC)cc1NC(=O)c1ccc(OC)cc1 | 9.5% | -11.5% | -6.3% | 10µM* | ?
CC(C)C[C@H](NC(=O)c1nc[nH]c1C(=O)NCC(=O)OC(C)(C)C)C(=O)OC(C)(C)C | 39.1% | nt | 2.2% | 7.08µM* | ?
O=C(c1ccc(Cn2c(=O)[nH]c3ccccc3c2=O)cc1)N1CCN(c2ccccn2)CC1 | 2.8% | 7.3% | 3.1% | 8.5% | -2.2%
CC1CCc2c(sc(N)c2C(=O)OC(C)C)C1 (centres undefined) | ? | 11.2µM* | ? | 9.1% | 15.6%
CC(=O)Nc1cccc(-c2csc(C(O)c3ccc(F)cc3)n2)c1 (centres undefined) | nt | nt | -13.9% | nt | nt
C[C@H](CO)N1C[C@H](C)[C@@H](CN(C)Cc2ccncc2)OCc2cnnn2CCCC1=O | nt | nt | -3.4% | nt | nt
CC(C)c1ccc(C(=O)NNC(=O)c2ccncc2)cc1 | -5.1% | nt | -1.1% | -7.4% | -1.9%
CCCCCCn1c(SCCN2CCOCC2)nc2c1c(=O)[nH]c(=O)n2C | -6.2% | 4.2% | -16.8% | 26.8% | 2.0%
Cc1ccc2nc(C(O)C(O)c3nc4ccc(C)cc4[nH]3)[nH]c2c1 (centres undefined) | 21.4% | ? | 1.3% | 7.08µM* | 7.94µM*
CC(C)C[C@H](NC(=O)[C@H](CCCCN)NC(=O)[C@H](CCCNC(=N)N)NC(=O)[C@H](C)NC(=O)[C@H](CO)NC(=O)[C@H](CCCCN)NC(=O)[C@H](CCCNC(=N)N)NC(=O)[C@H](C)NC(=O)CNC(=O)[C@@H](NC(=O)[C@H](Cc1ccccc1)NC(=O)CNC(=O)CNC(=O)[C@@H](N)Cc1ccccc1)[C@H](C)O)C(=O)N[C@@H](C)C(=O)N[C@@H](CC(N)=O)C(=O)N[C@@H](CCC(N)=O)C(=O)O | 14.4% | 4.1% | nt | nt | nt
O=C(/C=C/c1ccc(F)cc1)NC(=S)Nc1ccccc1C(=O)NC1CCCCC1 | -9.3% | -1.2% | 2.8% | ? | 12.6µM*
CCOC(=O)[C@]12CCC=C1N(Cc1ccccc1)C(=O)[C@H](CC(=O)NCC13CC4CC(CC(C4)C1)C3)C2 | nt | nt | -8.4% | nt | nt
c1coc(C2=NC(c3ccco3)C(c3ccco3)N2)c1 (centres undefined) | nt | nt | -3.0% | nt | nt
